What all share (assay): NCI-60 one-dose screen, 48 h (100 = growth as untreated, 0 = no growth, -100 = all killed)
What all share (conditions): 10 µM unless noted

In assay [1] the test system is NCI-H23 lung.
Assay [2] has as its system NCI-H226 lung.
Assay [3] has as its system NCI-H322M lung.
Assay [4] deals with HOP-62 NSCLC.
Assay [5] concerns NCI-H460 lung.
Assay [6] relates to HOP-92 NSCLC.
Assay [7] deals with NCI-H522 lung.
In assay [8] the test system is A549/ATCC NSCLC.
Assay [9] has as its system 786-0 renal.
For assay [10], the system named is COLO 205 colon.
Assay [11] deals with DU-145 prostate.
The test system of assay [12] is K-562 leukemia.
In assay [13] the test system is MALME-3M melanoma.
The test system of assay [14] is MDA-MB-231 breast.
Assay [15] concerns RXF 393 renal.
Assay [16] deals with SF-268 CNS.
The subject of assay [17] is SF-295 CNS.
Assay [18] relates to SF-539 CNS.
In assay [19] the test system is M14 melanoma.

The results in this text go back to PubChem BioAssay (NCI).

The panel holds about 83,000 compounds, 20% with a hit somewhere; the sample as a whole holds those more often.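 Single-dose data. Exposure time 48 hours. Values below 10 considered active.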 Values without a mark were called inactive. Calls of active or inactive are those of the source.

As for `Cn1c2ccccc2c2c3c(c4c5cccnc5[nH]c4c21)C(=O)N(O)C3=O`, the growth was 15.1% in [1]; 74.3% in [2]; 62.6% in [3]; 15.3% in [4]; 14.7% in [5]; 78.9% in assay [6]. The growth was 47.6% in assay [7]; 62.3% in assay [8]; 36.6% in assay [9]; 22.4% in assay [10]; 26.5% in assay [11]; 29.8% in assay [12]. Moreover, the growth in [13] was 58.2%; in [14], 68.8%; in assay [15] it was 59.5%; in assay [16], 38.2%; in assay [17] it was 37.6%; in [18] it was 16.6%. Further, the growth in assay [19] was 20.5%.
As for `COC(=O)[C@]12CC[C@@H](C)[C@H](C)[C@@H]1C1=CC[C@@H]3[C@@]4(C)C[C@@H](O)[C@H](O)[C@@](C)(CO)C4=CC[C@@]3(C)[C@]1(C)CC2`, the growth in assay [1] was -57.8% (active); in [2], -47.4% (active); in [3], -84.7% (active); in assay [4], -61% (active); in assay [5], -63.4% (active); in [6], -77.6% (active). For the same compound, the growth was -2.22% (active) in assay [7]; -14.1% (active) in [8]; -74.1% (active) in assay [9]; -76.7% (active) in [10]; -41.4% (active) in [11]; -22.8% (active) in assay [12]. The growth was -74.8% (active) in assay [13]; -63.7% (active) in assay [14]; -88.3% (active) in assay [15]; -49.2% (active) in assay [16]; -83.3% (active) in [17]; -89.9% (active) in [18]. In assay [19], the growth was -68.1% (active).
Consider `COc1ccc2c3c(c4ccccc4cc13)C(=O)N(CCN(C)CCN)C2=O`, for which the growth in assay [1] was -71.4% (active); in [2], -67.4% (active); in [3], -44.4% (active); in assay [4] it was -77.4% (active); in [5], -69.2% (active); in assay [6] it was -7.66% (active). In addition, the growth was -77.2% (active) in assay [7]; -78.3% (active) in [8]; -97.9% (active) in assay [9]; -82.7% (active) in assay [10]; -86.6% (active) in [11]; -68% (active) in assay [12]. Besides, the growth in [13] is -75.7% (active); in [14] it was -72.1% (active); in assay [15], -94.3% (active); in assay [16], -67.5% (active); in assay [17] it was -88.9% (active); in assay [18], -83% (active). Further, the growth in assay [19] is -83.2% (active).
In the case of `N#Cc1cnc2cc(OC[C@@H](O)CO)c(NC(=O)CC3CSSC3)cc2c1Nc1ccc(OCc2cccc(F)c2)c(Cl)c1`, the growth in assay [1] is -72.4% (active); in [2], -65.3% (active); in assay [3] it was -84.2% (active); in assay [4], -57.1% (active); in assay [5] it was -66.9% (active); in assay [6], 9.97% (active). The growth was -72.6% (active) in assay [7]; -61.8% (active) in assay [8]; -31.4% (active) in assay [9]; -70.5% (active) in assay [10]; -85.1% (active) in assay [11]; -37.4% (active) in assay [12]. In addition, the growth in assay [13] was -67.6% (active); in assay [14], -60.5% (active); in assay [15] it was -72.9% (active); in assay [16] it was -57% (active); in [17], -80.5% (active); in [18] it was -79.7% (active). Moreover, the growth in assay [19] was -78.7% (active).
As to `COC(=O)[C@]12CC[C@@H](C)[C@H](C)[C@@H]1C1=CC[C@@H]3[C@@]4(C)C[C@@H](O)OC[C@](C)(C=O)C4C(=O)C[C@@]3(C)[C@]1(C)CC2` (stereo partly drawn), the growth is 5.09% (active) in assay [1]; -21.5% (active) in assay [2]; 27.6% in [3]; 13% in assay [4]; -13% (active) in assay [5]; -28.6% (active) in assay [6]. In addition, the growth in [7] is -41.9% (active); in [8] it was 7.39% (active); in assay [9], 2.91% (active); in assay [10], -94.4% (active); in assay [11], 14.5%; in assay [12] it was 3.89% (active). Also, the growth in [13] is -8.79% (active); in assay [14], -14.9% (active); in assay [15], -7.01% (active); in [16], 34.9%; in assay [17] it was 1.62% (active); in assay [18], 7.45% (active). Also, the growth in [19] was 6.13% (active).
As for `c1ccc(-c2nc(Nc3ccc(-c4nc5ccccc5[nH]4)cc3)nc(N3CCOCC3)n2)cc1`, the growth in assay [1] is -59.1% (active); in assay [2], -19.3% (active); in assay [3], -0.466% (active); in assay [4] it was -64.5% (active); in assay [5], -67.3% (active); in [6] it was -66.3% (active). The growth in [7] was -68.2% (active); in assay [8] it was -68.4% (active); in assay [9] it was -88.9% (active); in assay [10], -68.8% (active); in [11] it was -27.8% (active); in assay [12] it was -30.1% (active). In addition, the growth was -77.3% (active) in assay [13]; -63.3% (active) in assay [14]; -75.1% (active) in assay [15]; -43.4% (active) in assay [16]; -76.4% (active) in assay [17]; -76.8% (active) in assay [18]. Besides, the growth in assay [19] is -80.7% (active).
Take `COc1ccc(-c2nc(Nc3ccc(-c4nc5ccccc5[nH]4)cc3)nc(N3CCOCC3)n2)cc1`: the growth in [1] was 11.3%; in assay [2], 17.1%; in [3], 27%; in [4], -27.3% (active); in assay [5], 0.132% (active); in [6] it was -6.57% (active). Also, the growth in assay [7] is 11.9%; in assay [8], 11.2%; in [9], -60% (active); in assay [10] it was -43.7% (active); in assay [11], 38.5%; in assay [12], -22% (active). The growth in assay [13] is -65.7% (active); in [14], 5.74% (active); in assay [15], -67.5% (active); in [16] it was 34.1%; in assay [17], -63.5% (active); in assay [18], 0.307% (active). Besides, the growth in assay [19] is -7.64% (active).
